# Measurements reported in the supplement of paper PMC6555819.
# System: VDR:RXRa (NR concentration 270 nM, RXRa partner concentration 90 nM)
# Assay: PBM binding z-score (relative to random genomic background probes); higher = stronger binding; sequences stand for … in GC…GCGATTGACAGCGTAGAATGAAGG
# Method: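 Protein-binding microarray (Agilent 4x180K custom design, double-stranded 60-nt probes: 5' GC cap, 34-nt variable region, 24-nt constant primer region; full probe sequence given). Purified or IVT nuclear receptor:RXRα heterodimers (3:1 NR:RXRα, mostly 270:90 nM) or homodimers were incubated for 1 h in PBS with 2% milk and no ligand, then detected with Alexa488 antibodies. Fluorescence from o1-orientation probes (~5 replicates averaged) was converted to z-scores against 500 random hg19 background probes. Variable regions are seed direct-repeat (DR0–DR5) sites, all their single-nucleotide variants and half-site ablations.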
row,Sequence,PBM binding z-score
1,TGGCAAAGTTCAAAGGTAACGTAAGTATCCACAC,5.01
2,AGAACGAGGGCAATGAGTTGATAGCTCGGGTGGC,4.8
3,CCTACTGGGCCACAAAAGGTCATTGATTCAGTGA,3.98
4,TCTTGTAGATCAAGCAAGTTAAGAAAGCCTGAGT,0.328
5,GCTTACGGGTCAAAGGTTATAGCATGAATAGAAT,5.86
6,ATATGTAGGTTAGCTGGGGTCTTTCAGACTAGGC,1.28
7,CCGCGTAGGTTATGGGGCATTCAGGCAACGGTGA,-0.207
8,ATCTCTAGGTAAAGTTCAGTGCAAGATCGATAGA,1.87
9,AGAATGAGGTTCAGATCAGGGAAACAGAATACAT,0.949
10,GCTAGCAGGCCATTTGGGTCAGTCAATGACGGGC,0.157
11,GCTGCTAGGGCAACTGATGGTCAGCTAAAGCTCG,-0.881
12,GCAGACAGGTGAAACGCTGGTAACTCAGGGTGGC,-0.466
13,CGAACTTGGTCAGAACAGGACAGTGAAGGATGAT,-0.145
14,AGAATGAGGTTAAGATCAGAGAAACAGAATACAT,1.11
15,AGAATGAGGATATACGTAGATCAGGGAAGAAAGT,-0.427
16,TCAGATAGGTGAAGGTAACTCAGGTACGCAGTCG,0.796
17,GCGACGGGGGCATCAGCAGGTTACCATAACTTAA,3.67
18,CGTCCAAGGTCAAGGTCAGTGACAGAGACTCGAA,4.83
19,CGAACTAGGTCATTGACAGTACAGTGAATAGTAA,2.57
20,TGAATGAGGTTATAAGGTCAGGGAACGTTGCAAA,4.04

row,Sequence,PBM binding z-score
1,TCTGCTAGGTCAACGATGGTCACCTAATCTGCTA,2.19
2,AGTCAAAGTTCAGGCCGAGGTAACGTAAAGCACG,3.01
3,TCAGACAGGTCAAGGTAACTCAGGTACGCAGTCG,3.09
4,CCTGGGAGGACAACAGGAGGTCAGAGCTGCCAGA,1.99
5,TGAATGAGGTTATAGGATCAGGGAACGTTGCAAA,1.13
6,CATACAGGATCAGCTAGGCCAGAGTAGGGACGGC,-0.514
7,TTGCCTAGGTCATGCGGGCCAGTATAGTGTCGGC,2.8
8,TCTATTAGTTGATGAGGGCAACCGAAACAGCGGA,1.15
9,GCTCGGAGGACAAGGTCAGCGCTTTGTCCGTAGA,1.88
10,ACTATTAGTTGACTTAAGGCAACCGATACGACGC,0.358
11,CTCGAAACGTCGGTTGAGGTGAGTATACGGATAA,-0.213
12,CCTACTGGGCCACGAAAGTTCATTGATTCAGTGA,3.51
13,ACTAGTTGGTCAGCTCAGGTCACACACAATTCGG,2.23
14,GCGAGTGGGGCAAAGCAGGTTACCATAAGGTTGG,0.296
15,AGAACGAGGTTATACGTAGATCAGGGAAGAAAGT,1.08
16,ACTATTAGTTGAATTAGGGCAACCGATACGACGC,0.274
17,TCATATAGCTAAAAGGTGAAAGTCGGTGTGGTAA,0.864
18,ACTTACGGGTCGACGAGGTTATAGCACGCGTATA,6.05
19,CCTAGTTAGTCAAGGTCACACACGCTATAGGTAC,4.26
20,ATCTCTAGGGAAAGTTCAGTGAAAGATCGATAGA,1.12
